Assay in all cases: NCI-60 one-dose screen, 48 h (100 = growth as untreated, 0 = no growth, -100 = all killed)
Holding throughout (details): 10 µM unless noted

The subject of test [1] is SK-MEL-2 melanoma.
In test [2] the test system is EKVX NSCLC.
The subject of test [3] is SN12C renal.
Test [4] concerns UO-31 renal.
Test [5] deals with TK-10 renal.
Test [6] concerns ACHN renal.
Test [7] has as its system CAKI-1 renal.
The subject of test [8] is A498 renal.
Test [9] has as its system CCRF-CEM leukemia.
The subject of test [10] is MOLT-4 leukemia.
Test [11] has as its system SR leukemia.
The subject of test [12] is RPMI-8226 leukemia.
Test [13] concerns OVCAR-8 ovarian.
Test [14] deals with OVCAR-5 ovarian.
The test system of test [15] is OVCAR-4 ovarian.
Test [16] relates to SK-OV-3 ovarian.
Test [17] deals with IGROV1 ovarian.
The test system of test [18] is OVCAR-3 ovarian.
In test [19] the test system is HS 578T breast.
In test [20] the test system is NCI/ADR-RES ovarian.

Data on 7 compounds can be found in PubChem BioAssay (NCI).

The panel holds about 83,000 compounds, 20% with a hit somewhere; the sample as a whole holds those more often.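 The test compound was applied at a single concentration to cells in 96-well plates for 48 hours, and percent growth was recorded.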 Values without a mark were called inactive. Calls of active or inactive are those of the source. Rule for the calls: active = growth percent below 10; inactive = the rest.

Regarding `COc1cc(CNC(=O)C[C@H](C)CCC=C(C)C)ccc1OCc1cn(-c2cccc(C(F)(F)F)c2)nn1`, the growth in [1] was 111%; in [2] it was 92.1%; in test [3], 27.1%; in test [4] it was 75.7%; in test [5], 102%; in [6], 77.6%. In addition, the growth in test [7] was 73.6%; in test [8] it was 91%; in [9], 97.1%; in test [10], 84.8%; in test [11], 41.5%; in test [12], 89.8%. Besides, the growth in test [13] is 28.1%; in test [14], 97.5%; in [15] it was 45.1%; in [16], 89%; in test [17], 102%; in test [18] it was 103%. Besides, the figures for the growth in [19] and in test [20] were 94.3% and 44%, respectively.

For `Fc1cccc(CNc2nc(SCCN3CCOCC3)nc3c2cnn3CC(Cl)c2ccc(Br)cc2)c1` (stereo not given), the growth is 13.5% in test [1]; 41.1% in [2]; 36.5% in test [3]; -3.52% (active) in test [4]; 46.7% in test [5]; 17.3% in [6]. Further, the growth was 26.7% in test [7]; 57.2% in [8]; 6.67% (active) in test [9]; -23.8% (active) in test [10]; -18.1% (active) in [11]; 2.98% (active) in [12]. In addition, the growth in test [13] is 32.6%; in test [14], 59.9%; in test [15] it was 27.3%; in test [16] it was 51.3%; in [17] it was 52.2%; in [18] it was 49.7%. The growth was 19.2% in test [19] and 23% in [20].

For the compound `COc1cccc2nc(Nc3cccc(NC(=O)c4ccc(CN5CCN(C)CC5)c(C(F)(F)F)c4)c3)ccc12`, the growth is -87.8% (active) in test [1]; -96.2% (active) in [2]; -90.5% (active) in [3]; -88.6% (active) in test [4]; -93.1% (active) in test [5]; -100% (active) in [6]. Also, the growth in [7] was -100% (active); in [8] it was -94.9% (active); in test [9], -44.4% (active); in test [10], -38.5% (active); in test [11], -36.1% (active); in [12], -40.2% (active). For the same compound, the growth in test [13] was -65.2% (active); in [14] it was -98% (active); in test [15], -82.9% (active); in [16], -81.9% (active); in test [17] it was -87.1% (active); in test [18], -36.6% (active). Besides, the results for the growth in test [19] and in test [20] were -21.1% (active) and -89.7% (active), respectively.

`Cc1ccc(/C=C/C(=O)c2ccc(S(=O)(=O)NCCNc3nc(N(C)C)nc(N4CCOCC4)n3)cc2)cc1`: the growth in [1] is 94.1%; in [2] it was 82.6%; in test [3], 86.4%; in [4] it was 73.2%; in test [5], 112%; in [6] it was 101%. Besides, the growth in test [7] was 64.6%; in [8], 96%; in [9] it was 52.1%; in [10] it was 13.5%; in [11], -36.4% (active); in test [12], -15.6% (active). The growth in test [13] was 88.8%; in [14], 97.6%; in test [15], 91.6%; in [16], 90.5%; in test [17] it was 102%; in [18], 109%. The growth was 97.9% in test [19] and 86.2% in test [20].

Consider `Cc1nn(-c2ccccc2)c2nc(C)n(CC(=O)N/N=C/c3ccccc3O)c(=O)c12`, for which the growth in test [1] is 38.1%; in test [2] it was 13%; in [3], 30%; in [4], 13.2%; in test [5], 32.8%; in test [6], 14.6%. Also, the growth was 22.6% in [7]; 97% in test [8]; 25.7% in test [9]; 22.8% in test [10]; 54.7% in test [11]; 29.1% in [12]. The growth in test [13] was 22%; in [14], 46.6%; in test [15], 31.2%; in [16] it was 25%; in test [17], 24.2%; in test [18], 51.3%. In addition, the growth was 55.4% in test [19] and 16.7% in test [20].

As to `Cc1ccc2c(c1)/C(=C/C(=O)c1cc3ccccc3oc1=O)C(=O)N2`, the growth is 72.6% in [1]; 78.2% in test [2]; 67.8% in test [3]; 55.2% in test [4]; 80.7% in [5]; -63.2% (active) in test [6]. In addition, the growth in [7] was 76.9%; in test [8], 128%; in test [9], 3.14% (active); in test [10], 32.8%; in test [11] it was 6.51% (active); in test [12] it was 36.7%. Moreover, the growth is 54.9% in [13]; 77.4% in test [14]; 53.9% in [15]; 100% in test [16]; 102% in test [17]; -0.742% (active) in test [18]. For the same compound, the growth in test [19] is 78%; in [20], 65.9%.

Regarding `O=CNc1ccc(-n2cnc3cc(-c4ccc(O)cc4)ccc32)cc1`, the growth in [1] is 115%; in test [2], 106%; in test [3] it was 71.7%; in [4], 61%; in test [5], 108%; in test [6] it was 65.4%. The growth in test [7] was 87.3%; in test [8] it was 135%; in test [9], 76.4%; in test [10], 77.3%; in [11], 55.9%; in test [12], 66.1%. For the same compound, the growth in test [13] is 82.4%; in test [14] it was 94.7%; in [15], 74.9%; in test [16], 111%; in test [17], 118%; in [18], 68.6%. Moreover, the growth was 93.3% in test [19] and 81.6% in test [20].
